Assay outcomes as filed in PubChem.
RORgamma inh – qHTS for inhibitors of ROR gamma transcriptional activity | actives 5.4% (n = 310,000) | Potency, µM (doses to about 53.6 µM), for inactives: at the highest dose activity change, negative = inhibition, hits mostly inhibitors | Drosophila S2 Gal4-RORgamma UAS-luciferase reporter, 20 h | AID 2551, 2010; note: potency is the fitted concentration of half-maximal effect; nearly all actives have a fitted effect of over 60% in size
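Stably transfected Drosophila Schneider cells are the test system, with ROR gamma fused to Gal4 and luciferase under UAS control; luminescence is read after 20 hr of 700 uM copper sulfate induction at ambient temperature.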
Gal4-VP16 FLuc – VP16 counterscreen qHTS for inhibitors of ROR gamma transcriptional activity. Drosophila S2 Gal4-VP16 UAS-luciferase, luminescence, 20 h. Potency, µM (doses to about 53.6 µM), inactives show top-dose activity, negative = inhibition, actives largely listed as inhibitors. actives 3.5% (n = 310,000). AID 2546, 2010;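 note: Gal4-VP16 expression switched on by copper sulfate through the metallothionein promoter; potency is the fitted concentration of half-maximal effect; nearly all actives have a fitted effect of over 50% in size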
Coupling enz – qHTS Assay for Inhibitors of Fructose-1,6-bisphosphate Aldolase from Giardia Lamblia: Coupling assay counterscreen; actives 0.67% (n = 290,000); coupling enzyme system counterscreen, AmpLite Red fluorescence; activity change, negative = inhibition, % at 58.2 µM, hits read low; in the data active = activity change below about -30%
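Coupling enzymes only (glyceraldehyde-3-phosphate) + compound, at 57.5 uM final, 10 min RT; add substrate/coupling/AmpLite Red mix, 20 min RT; fluorescence ex 525/em 598 nm. Actives flag coupling-system interference.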
TSHR antagonist – Antagonists of the Thyroid Stimulating Hormone Receptor: HTS campaign. activity change, negative = inhibition, % at 11.5 µM. actives 0.2% (n = 330,000). Thyrotropin receptor (Homo sapiens), P16473. TSHR-expressing cells, TSH-stimulated cAMP HTRF, 2 h; active compounds read low;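 active = activity change below a set negative limit, meaning inhibition stronger than a set level, cut at about -70% in these data; inconclusive = activity change between two set negative limits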
Target sequence (P16473 whole entry, looked up): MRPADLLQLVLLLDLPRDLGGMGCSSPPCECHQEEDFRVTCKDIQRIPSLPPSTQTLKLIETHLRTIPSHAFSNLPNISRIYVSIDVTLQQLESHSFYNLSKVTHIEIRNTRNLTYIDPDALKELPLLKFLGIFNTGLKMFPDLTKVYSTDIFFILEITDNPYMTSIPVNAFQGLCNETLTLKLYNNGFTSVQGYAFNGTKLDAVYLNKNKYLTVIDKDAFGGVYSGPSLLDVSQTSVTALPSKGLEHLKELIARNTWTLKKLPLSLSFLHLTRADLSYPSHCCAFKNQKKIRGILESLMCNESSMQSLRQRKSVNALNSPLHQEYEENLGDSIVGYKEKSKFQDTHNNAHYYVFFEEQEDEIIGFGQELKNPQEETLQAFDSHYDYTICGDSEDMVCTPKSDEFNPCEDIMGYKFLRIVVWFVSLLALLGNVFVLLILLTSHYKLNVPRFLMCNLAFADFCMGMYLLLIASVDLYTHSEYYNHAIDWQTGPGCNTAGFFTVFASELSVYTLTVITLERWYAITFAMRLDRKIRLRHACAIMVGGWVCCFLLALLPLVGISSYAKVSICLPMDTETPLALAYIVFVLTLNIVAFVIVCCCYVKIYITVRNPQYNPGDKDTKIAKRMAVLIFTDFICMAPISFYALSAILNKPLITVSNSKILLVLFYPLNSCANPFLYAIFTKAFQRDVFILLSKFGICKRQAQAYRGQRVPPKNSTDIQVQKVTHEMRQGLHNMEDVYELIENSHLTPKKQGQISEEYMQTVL
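Antagonism was scored as loss of TSH-driven cAMP in TSHR cells, stimulated with 4nM TSH (EC80) for 2 hours at 37 deg C and detected by homogeneous HTRF competition immunoassay.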
ELG1 DNA repair – qHTS screen for small molecules that inhibit ELG1-dependent DNA repair in human embryonic kidney (HEK293T) cells expressing luciferase-tagged ELG1; HEK293T ELG1-luciferase reporter, luminescence, 16 h; DNA damage induced by 5-fluorouridine; AID 504467, 2011; Potency, µM (series often up to 46.1 µM), for inactives: at the highest dose activity change, negative = inhibition, actives largely listed as inhibitors; actives 2.3% (n = 330,000); note: potency is the fitted concentration of half-maximal effect; nearly all actives have a fitted effect of over 55% in size
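Luminescence from the luciferase reporter, measured 30 min after ONE-Glo reagent at room temperature, was the read-out. Beforehand, 2,000 cells per well were exposed for 16 hr at 37 °C to 5-fluorouridine together with compound or vehicle.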
An asterisk follows results filed as active; [ ] = another dose, or the depositor's remark. Sampled rows, rich in hits. Any-hit rate of the full collection: about 8%. Unless noted, calls come from the whole dose curve; as a rule, active = well fitted curve in the direction sought with a large enough effect; inconclusive = small, poorly fitted or top-dose-only effect, or another doubt; inactive = no such curve, though single readings can be large; an effect the other way counts as inactive or inconclusive. % is set by controls: 0 for no effect and ±100 for the full control effect.

How did O=C(O)c1ccccc1NS(=O)(=O)c1cccc2cccnc12 do in these assays?
RORgamma inh: -17.3%; Gal4-VP16 FLuc: 3.9%; Coupling enz: 2.5; TSHR antagonist: 9.4; ELG1 DNA repair: -3.1%

How did N=c1c(-c2nc3ccccc3[nH]2)cc(C(=O)c2cccs2)nn1-c1ccccc1 do in these assays?
RORgamma inh: -3.5%; Gal4-VP16 FLuc: inconclusive; Coupling enz: 2.9; TSHR antagonist: -32.3; ELG1 DNA repair: inconclusive

What do the screens show for `CC1=CC(C)(C)Nc2ccc(OC(=O)CCN3C(=O)c4ccccc4C3=O)cc21`?
RORgamma inh: inconclusive; Gal4-VP16 FLuc: 5.62µM*; Coupling enz: -3.5; TSHR antagonist: -7.9; ELG1 DNA repair: 5.4%

Results for N#Cc1ccccc1S(=O)(=O)N1CCN(C(=O)C2CCC2)CC1 ?
TSHR antagonist: -3.9; ELG1 DNA repair: -0.3%

How did Cc1cc(C(F)(F)F)n(-c2nc(C(=O)NNS(=O)(=O)c3ccccc3[N+](=O)[O-])cs2)n1 do in these assays?
RORgamma inh: -6.6%; Gal4-VP16 FLuc: 0.8%; Coupling enz: 5.0; TSHR antagonist: -24.0; ELG1 DNA repair: 5.8µM*

How did S=C(NCC1CCCO1)Nc1ccc(Cl)c(Cl)c1 (stereo unspecified) do in these assays?
RORgamma inh: 3.55µM*; Gal4-VP16 FLuc: inconclusive; Coupling enz: 1.0; TSHR antagonist: -1.8; ELG1 DNA repair: 7.2%

How did O=C1NC(NS(=O)(=O)c2ccccc2)(C(F)(F)F)C(=O)N1CCc1ccccc1 (stereo unspecified) do in these assays?
RORgamma inh: 15.2%; Gal4-VP16 FLuc: -0.5%; Coupling enz: -0.6; TSHR antagonist: 5.5; ELG1 DNA repair: 2.0%

What do the screens show for `CCCN1C(=O)/C(=C/c2ccc3c(c2)OCO3)NC1=S`?
RORgamma inh: 8.91µM*; Gal4-VP16 FLuc: inconclusive; Coupling enz: -0.5; TSHR antagonist: -10.1; ELG1 DNA repair: inconclusive

How did N#CC1=C(S)N=C(N)C(c2nc(-c3ccccc3)cs2)C12CCCC2 (stereo unspecified) do in these assays?
RORgamma inh: 10µM*; Gal4-VP16 FLuc: -20.5%; Coupling enz: -0.6; TSHR antagonist: -6.8; ELG1 DNA repair: 0.7%

What do the screens show for `C=CCOC(=O)N[C@H](c1ccco1)C(C(C)=O)C(C)=O`?
RORgamma inh: -2.3%; Gal4-VP16 FLuc: 7.5%; Coupling enz: -2.7

What do the screens show for `O=C(c1cccs1)c1no[n+]([O-])c1C(=O)c1cccs1`?
RORgamma inh: 11.2µM*; Gal4-VP16 FLuc: 11.2µM*; Coupling enz: -67.0*; TSHR antagonist: 14.9; ELG1 DNA repair: inconclusive

What do the screens show for `COc1ccc(/C=C/C(=O)NC(=S)NNC(=O)c2cccs2)cc1`?
RORgamma inh: 2µM*; Gal4-VP16 FLuc: 22.4µM*; Coupling enz: 6.8; TSHR antagonist: 18.2; ELG1 DNA repair: inconclusive

How did CC1CCN(C(=O)c2ccccc2SCC(=O)NCC2CCCCC2)CC1 do in these assays?
TSHR antagonist: -0.4; ELG1 DNA repair: 4.1%

What do the screens show for `O=c1nccc(N/N=C/c2ccccc2O)[nH]1`?
RORgamma inh: 3.55µM*; Gal4-VP16 FLuc: 7.08µM*; Coupling enz: -0.3; TSHR antagonist: -7.5; ELG1 DNA repair: inconclusive

How did O=C(CNC(=O)c1cc(Cl)cc([N+](=O)[O-])c1)OCC(=O)N1CCCCC1 do in these assays?
TSHR antagonist: 44.6; ELG1 DNA repair: 16.1%

Results for O=C(Nc1ccc(F)cc1)c1cccnc1Oc1ccccc1 ?
RORgamma inh: 22.9%; Gal4-VP16 FLuc: 1.6%; Coupling enz: -0.7; TSHR antagonist: -1.7; ELG1 DNA repair: -3.1%

How did N#Cc1c(N)nc(SCc2ccccc2)c(C#N)c1-c1ccco1 do in these assays?
RORgamma inh: inconclusive; Gal4-VP16 FLuc: 7.94µM*; Coupling enz: 1.9; TSHR antagonist: -12.5; ELG1 DNA repair: inconclusive

Results for CCC(=O)Nc1ccc(C(=O)N/N=C/c2ccc([N+](=O)[O-])cc2)cc1 ?
RORgamma inh: inconclusive; Gal4-VP16 FLuc: -0.7%; Coupling enz: -3.6; TSHR antagonist: -10.5; ELG1 DNA repair: -10.1%

Results for CCc1nc(SCC(=O)N2CCC(C)CC2)c2c(=O)n(C)c(=O)n(C)c2n1 ?
RORgamma inh: inconclusive; Gal4-VP16 FLuc: -3.1%; Coupling enz: 4.4; TSHR antagonist: -17.1; ELG1 DNA repair: 20.6µM*

Results for Cc1ccc2[nH]c3c(c2c1)CCCC3C(N)=O (stereo unspecified) ?
RORgamma inh: 14.4%; Gal4-VP16 FLuc: -3.1%; Coupling enz: -1.6; TSHR antagonist: -9.8; ELG1 DNA repair: 8.5%

Results for CC(=O)N(C1=C(N)C(=O)c2ccccc2C1=O)c1ccccc1 ?
RORgamma inh: -33.1%; Gal4-VP16 FLuc: -26.4%; Coupling enz: -34.1*; TSHR antagonist: 3.4; ELG1 DNA repair: 18.3µM*

Results for COc1ccc(S(=O)(=O)N2CCSC2c2ccc(OC)c(OC)c2)cc1 (stereo unspecified) ?
RORgamma inh: 15.3%; Gal4-VP16 FLuc: -2.4%; Coupling enz: 1.9; TSHR antagonist: 11.7; ELG1 DNA repair: 23.1µM*

How did Cc1ccc(NCc2n[nH]c(=S)n2-c2cccc(Cl)c2)cc1 do in these assays?
RORgamma inh: 7.94µM*; Gal4-VP16 FLuc: -27.7%; Coupling enz: 3.5; TSHR antagonist: -1.3; ELG1 DNA repair: -8.0%

Results for Cc1csc2c(NC3CCN(Cc4ccccc4)CC3)ncnc12 ?
RORgamma inh: 31.6%; Gal4-VP16 FLuc: -26.6%; Coupling enz: 6.7; TSHR antagonist: -3.2; ELG1 DNA repair: -11.8%

What do the screens show for `COc1cccc(C2=NN(C(=O)c3ccco3)C(O)(C(F)(F)F)C2)c1` (stereo unspecified)?
RORgamma inh: 5.62µM*; Gal4-VP16 FLuc: inconclusive; Coupling enz: -3.4; TSHR antagonist: -18.9; ELG1 DNA repair: inconclusive

What do the screens show for `CCOC(=O)N/N=C1/C[C@@H](O)[C@@H](O)[C@@H]2[C@@H]3C(=O)N(c4cccc(Oc5ccccc5)c4)C(=O)[C@H]3CC[C@H]12`?
RORgamma inh: -5.1%[10 µM]; Gal4-VP16 FLuc: 1.4%[10 µM]; Coupling enz: 2.1

How did C=C[C@@]1(C)CC(=O)[C@@]2(O)[C@@]3(C)[C@@H](O)CCC(C)(C)[C@@H]3[C@H](OC(=O)CCN(C)C)[C@H](OC(C)=O)[C@@]2(C)O1 do in these assays?
RORgamma inh: 3.4%; Gal4-VP16 FLuc: 2.0%; Coupling enz: 2.2

Results for C=C[C@](C)(O)CCC1C(=C)CC(O)C2C(C)(C)CCCC12C (stereo partly specified) ?
RORgamma inh: 18.2%; Gal4-VP16 FLuc: -27.5%; Coupling enz: 3.4
